This is a sample that favours compounds with a hit; in the whole collection about 2.4% have one here.
ANO1 activ: TMEM16A chloride channel activators or potentiators, primary screen, cell-based, HTS; Anoctamin-1 (Mus musculus), Q8BHY3; HEK293 TMEM16A/YFP-H148Q/I152L, iodide quench fluorescence; active compounds read low; B-score at 10 µM; actives 0.3% (n = 340,000);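 active = fluorescence-ratio B-score plate-corrected deviation score at least 3 library SD below zero, with starting fluorescence score within 5 deviations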;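 also: channel opened by trigger with iodide after compound preincubation; score built on the fluorescence ratio of max minus min over baseline; more negative score means more quench and so TMEM16A activation or potentiation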
Target sequence (Q8BHY3 whole entry, looked up): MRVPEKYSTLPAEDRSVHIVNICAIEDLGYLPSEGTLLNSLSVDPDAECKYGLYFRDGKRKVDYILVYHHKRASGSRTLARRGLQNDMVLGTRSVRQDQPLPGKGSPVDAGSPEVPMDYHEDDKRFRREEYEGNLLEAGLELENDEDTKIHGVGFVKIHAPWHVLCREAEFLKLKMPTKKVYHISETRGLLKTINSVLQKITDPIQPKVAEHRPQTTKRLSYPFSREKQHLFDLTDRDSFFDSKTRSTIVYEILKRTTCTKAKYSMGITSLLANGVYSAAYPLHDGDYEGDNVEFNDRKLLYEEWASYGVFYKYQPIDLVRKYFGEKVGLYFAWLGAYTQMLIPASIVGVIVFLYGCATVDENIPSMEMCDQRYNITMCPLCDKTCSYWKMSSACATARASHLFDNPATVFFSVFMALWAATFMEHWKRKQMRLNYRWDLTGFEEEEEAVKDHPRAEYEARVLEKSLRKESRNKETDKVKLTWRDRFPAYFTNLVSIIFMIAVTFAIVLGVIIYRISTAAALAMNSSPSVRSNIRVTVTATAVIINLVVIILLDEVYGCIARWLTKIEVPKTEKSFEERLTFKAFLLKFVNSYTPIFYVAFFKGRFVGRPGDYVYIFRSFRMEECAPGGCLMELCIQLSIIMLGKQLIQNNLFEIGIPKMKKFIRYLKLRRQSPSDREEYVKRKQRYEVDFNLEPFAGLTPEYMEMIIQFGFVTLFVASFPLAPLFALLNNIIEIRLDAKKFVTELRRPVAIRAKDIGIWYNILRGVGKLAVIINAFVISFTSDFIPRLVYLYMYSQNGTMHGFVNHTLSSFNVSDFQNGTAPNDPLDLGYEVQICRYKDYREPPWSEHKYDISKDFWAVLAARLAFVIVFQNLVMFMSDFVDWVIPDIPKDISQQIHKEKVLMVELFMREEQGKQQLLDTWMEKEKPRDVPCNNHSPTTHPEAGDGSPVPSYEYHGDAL
CRFR2-BP antag: antagonists of CRF-BP/CRF-R2 complex, primary screen, cell-based, HEK293, calcium dye fluorescence, uHTS; actives 0.59% (n = 350,000); CRF-induced calcium fluorescence; inhibition, % at 11.8 µM;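 active = inhibition of the ligand-induced calcium signal above about 50% at the single tested concentration, limit read from the data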
TMEM16A inh: TMEM16A chloride channel inhibitors, primary screen, cell-based, HTS; HEK293 TMEM16A/YFP iodide influx fluorescence, ionomycin; normalized B-score (activity score, 25-100; higher = stronger inhibition) at 10 µM; actives 1.2% (n = 310,000);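 active = ratio plate-corrected score three or more library SD toward inhibition, starting fluorescence score within five deviations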;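 also: score derived from kinetic fluorescence span divided by baseline fluorescence per well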
Cardiac RTF inh: cardiac RTF calcium sensitivity inhibitors, primary screen, biochemical, IANBD-TnC fluorescence, EC70 calcium; Troponin I, cardiac muscle (Homo sapiens) + Troponin T, cardiac muscle (Homo sapiens) + …; IANBD-labeled cardiac RTF, Ca2+ fluorescence; inhibition, % at 7.15 µM; actives 0.12% (n = 340,000); AID 493244, 2011;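 active = inhibition above the mean inhibition of all tested compounds plus 3 SD, cut at about 17% in these data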;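 also: assay run at fixed EC70 calcium of 1.6 mM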
CRFBP-R2 agonist: agonists of CRF-BP/CRF-R2 complex, primary screen, cell-based, HEK293, calcium dye fluorescence, uHTS; CRF-binding protein / CRF receptor 2 complex (human); calcium dye fluorescence (FLIPR); percent of saturating CRF peptide response; activation, % at 13.2 µM; actives 0.46% (n = 350,000);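 active = activation of at least 50%, plus an integration ratio under a set limit after plate pattern correction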
RTF Ca sens act: cardiac RTF calcium sensitivity activators, primary screen, biochemical, IANBD-TnC fluorescence, EC20 calcium. IANBD-labeled TnC RTF fluorescence at EC20 calcium; 0% EC20 calcium, 100% full calcium. actives 0.24% (n = 340,000). AID 493008, 2010. Troponin I, cardiac muscle (Homo sapiens) + Troponin T, cardiac muscle (Homo sapiens) + …. activation, % at 7.2 µM;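 active = activation above the mean over all tested compounds plus 3 SD, cut at about 30% in these data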;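 also: rise in fluorescence read as greater calcium sensitivity of cardiac thin filaments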
A number is an active result; i = inactive; nt = no result shown.

SMILES	ANO1 activ	CRFR2-BP antag	TMEM16A inh	Cardiac RTF inh	CRFBP-R2 agonist	RTF Ca sens act
CCOC(=O)c1ccccc1-n1nnnc1C	i	i	i	i	i	124.1
COC(=O)CSc1nnc(-c2ccc(NS(=O)(=O)c3ccccc3)cc2)o1	i	i	25	i	i	i
O=C(OCc1cc(=O)n2ccsc2n1)C1(c2ccccc2)CC1	nt	71	nt	nt	i	nt
COc1ccc(S(=O)(=O)N2CCCCCC2)cc1C(=O)N(C)Cc1ccc(C(C)(C)C)cc1	i	78.5	25	i	i	i
Cc1cccnc1NC(=O)C(c1ccccc1)c1ccccc1	i	i	i	i	i	i
Cc1ccc(-n2c3nc(=O)[nH]c(=O)c-3cc3cc([N+](=O)[O-])ccc32)cc1C	i	i	i	i	58	i
Cc1cccc(-c2nc(CSc3nc4c(c(=O)[nH]3)CCC4)c(C)o2)c1	i	i	i	i	i	i
Cc1cc(C)c(S(=O)(=O)Nc2ncccc2C)c(C)c1	i	i	i	i	i	i
CCCC(=O)NC(=S)Nc1ccc(C(C)=O)cc1	i	i	i	i	i	i
Cc1ccc(N=Nc2[nH]c3ccccc3c2O)cc1	i	i	i	i	i	36
N#CC1=C(N)Oc2cc(N)ccc2C1c1ccsc1 (configuration not stated)	i	i	i	i	i	i
N#CCCNS(=O)(=O)c1ccc(C(=O)OCCCOC(=O)c2ccc(S(=O)(=O)NCCC#N)cc2)cc1	i	i	i	i	i	i
O=C(NCc1ccccn1)c1ccc(OC2CCN(Cc3ccccc3O)CC2)cc1	i	i	i	i	i	i
COc1cc(CNC(=O)c2ccc3c(c2)S(=O)(=O)c2ccccc2C3=O)cc(OC)c1	i	i	i	i	i	i
COc1ccc(-c2cc(C(=O)NC3CCCC3)c3ccccc3n2)cc1OC	i	97	i	i	i	i
COc1ccc(CC(=O)Nc2nnc(CC(C)C)s2)cc1S(=O)(=O)N1CCOCC1	i	i	nt	i	i	i
O=C(Cn1c(CO)nc2ccccc21)Nc1ccc2c(c1)OCCCO2	i	i	nt	i	i	i
OCCCNc1nc(-c2ccc(Cl)cc2)nc2ccccc12	-6.3	i	i	i	i	i
Cc1ccc(S(=O)(=O)N2CCC(=O)N(C(COCc3ccc(Cl)cc3)Cc3ccccc3)CC2)cc1 (configuration not stated)	-25	i	i	i	i	i
COc1ccc(/C=C/C(=O)NC(=S)NN2CCCCC2c2cccnc2)cc1OC (configuration not stated)	-4.6	i	i	i	i	i
C/C(=N\Nc1ncnc2sc(C)c(C)c12)c1ccccn1	i	i	i	i	64	i
COC(=O)[C@@]12CCCCN1[C@H](c1ccc(SC3CCCCC3)cc1)[C@@H]1C(=O)N(C)C(=O)[C@@H]12	-7.9	i	i	i	i	i
CCCC(=O)Nc1nc(-c2ccc3c(c2)CCN3S(C)(=O)=O)cs1	i	i	i	i	i	i
O=C(NCc1ccc(OC(F)(F)F)cc1)c1cccc2c1C(=O)c1ccc(N3CCC(Cc4ccccc4)CC3)cc1S2(=O)=O	i	i	nt	i	63	i
C=CCOc1c(CNc2nccs2)cccc1OCC	i	i	i	i	i	i
SMILES	ANO1 activ	CRFR2-BP antag	TMEM16A inh	Cardiac RTF inh	CRFBP-R2 agonist	RTF Ca sens act
CN1CCCc2cc3c(C(F)(F)F)cc(=O)oc3nc21	i	i	i	i	212	38
N#CC1=C(N)Oc2ccc3ccc(O)cc3c2C1c1ccsc1 (configuration not stated)	i	i	nt	i	71	99
COc1cc(C)ccc1OCc1cc(C(=O)N2CCN(C)C[C@@H]2c2ccccc2)no1	i	i	i	i	i	i
Cc1ccc([C@@H]2CC=C(C(=O)O)[C@H](c3ccccc3F)N2S(=O)(=O)c2ccc(C)cc2)cc1	-24	i	i	i	i	i
Cc1c(C(=O)N2CCCCC2)c(S(=O)(=O)NCc2ccc(Cl)cc2)c(C)n1C	i	i	i	i	i	i
C=CCn1c(-c2ccc(S(=O)(=O)N3CCOCC3)cc2)csc1=Nc1ccccc1	i	i	i	i	i	i
CSc1ncc(Cl)c(C(=O)Nc2ccc(NC(C)=O)cc2)n1	i	i	i	i	i	i
CC(=O)Nc1ccc2c(c1)nc(CCNC(=O)c1ccco1)n2C	i	i	i	i	i	i
CCN(CC)P(=O)(Nc1ccc(C)cc1Br)c1ccc(N(C)C)cc1NC(=O)c1ccco1 (configuration not stated)	i	i	i	i	i	i
CC(=O)c1c(C)[nH]c(C(=O)NNC(=O)c2ccc(Br)cc2)c1C	i	i	nt	i	i	i
O=C(Nc1cccc2ccccc12)N1CCN(c2ccccc2)CC1	i	i	i	i	i	i
CCN(CC)Cc1c(O)ccc2c1O/C(=C\C=C\c1ccccc1)C2=O	i	i	i	i	i	112.8
COc1ccc2c(/C=C/c3cc[n+](C)cc3)c[nH]c2c1	i	i	i	i	i	i
CCc1cccc2cc3c(N)c(C(=O)Nc4ccc(S(=O)(=O)N5CCCC5)cc4)sc3nc12	i	i	i	i	63	i
O=[N+]([O-])c1ccc(N=Nc2c(Cl)cc(O)cc2Cl)cc1	-5.23	i	100	i	i	i
Cc1ccc(NC(=O)CSc2nnc(N)s2)cc1S(=O)(=O)N1CCOCC1	i	i	i	i	i	i
O=C1C=C(c2ccc3ncccc3c2)C[C@@H](c2ccc3c(c2)OCO3)C1	i	i	nt	i	i	i
Cc1ccc(SCc2ccc(C(=O)N3CCCC3)cc2)cc1	i	i	i	i	i	i
COc1ccc2ccccc2c1/C=N/NC(=S)NCCN1CCOCC1	-29	i	i	i	i	i
Cc1ccc(/C=C2\CCC3=C2OC(N)=C(C#N)C3c2ccc(C)cc2)cc1 (configuration not stated)	i	i	i	i	253	84
C[C@@H]1CN([C@@H](C)CO)C(=O)Cc2cc(NC(=O)Nc3ccc(F)cc3)ccc2O[C@@H]1CN(C)Cc1ccc(Cl)c(Cl)c1	i	i	nt	i	i	i
